Screening results from PubChem.
KB-V1 cytotox – qHTS assay for MDR1-selective chemotherapeutics: Primary screen using the drug-selected MDR subline cells KB-V1; KB-V1 MDR cells viability, CellTiter-Glo, 72 h; Potency, µM (series often up to 46.1 µM), most hits filed as cytotoxic; actives 3.4% (n = 400,000); further: on the % scale 0 is the no-effect control and ±100 the full control effect; nearly all actives have a fitted effect of over 60% in size
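Cells of the MDR subline KB-V1 are plated, dosed with compound at multiple concentrations, and incubated 72 h at 37 degrees C; CellTiter-Glo is then added and luminescence read after 10 min.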
HT1080-NT tox – qHTS for induction of synthetic lethality in tumor cells producing 2HG: qHTS for the HT-1080-NT fibrosarcoma cell line; AID 686970, 2013; HT-1080-NT fibrosarcoma viability, CellTiter-Glo ATP luminescence, 48 h; Potency, µM (doses to about 46.1 µM), without a hit: top-dose activity, negative = less viability, hits mostly cytotoxic; actives 1.6% (n = 360,000);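 further: NT is the 2HG producing partner of a matched IDH1 knockdown line; 0% = DMSO-treated cells and -100% = media-only wells without cells; nearly all actives have a fitted effect of over 55% in size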
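Compounds were tested in concentration-response format on HT-1080-NT cells for 48 hours at 37 degrees C. Cell viability came from CellTiter-Glo luminescence; curves were classified by r2, response magnitude and activity.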
KB-3-1 tox – qHTS assay for MDR1-selective chemotherapeutics: Primary screen using the parental adenocarcinoma cell KB-3-1 | actives 1.4% (n = 400,000) | KB-3-1 viability, CellTiter-Glo ATP luminescence, 72 h | Potency, µM (series often up to 46.1 µM), usual class: cytotoxic | AID 1347075, 2019; further: on the % scale 0 is the no-effect control and ±100 the full control effect; nearly all actives have a fitted effect of over 60% in size
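KB-3-1 cells, DMEM (no phenol red) + 10% FBS; compound by pin transfer, 72 h, 37 °C. Readout: CellTiter-Glo luminescence after 10 min. Data normalized, curve-fitted.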
HT1080 IDH1KD tx – qHTS for induction of synthetic lethality in tumor cells producing 2HG: qHTS for the HT-1080-IDH1KD cell line | Potency, µM (series often up to 46.1 µM), without a hit: at the highest dose activity, negative = toxicity, most hits filed as cytotoxic | AID 686971, 2013 | HT-1080 IDH1 knockdown viability, ATP luminescence, 48 h | actives 2% (n = 360,000);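 further: 0% = DMSO wells and -100% = cell-free medium wells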
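Knockdown cells (IDH1KD HT-1080) received compounds 2 h after plating at 750 cells/well and were kept 48 h at 37 °C in 5% FBS RPMI. A CellTiter-Glo luminescence read gave % activity for curve fitting.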
MCF10A rereplic – A quantitative high throughput screen for small molecules that induce DNA re-replication in MCF 10a normal breast cells; MCF 10A DNA re-replication, Hoechst nuclear intensity, 48 h; Potency, µM (series often up to 46.1 µM), inactives show at the top dose activity, positive = re-replication, actives largely listed as activators; actives 2.9% (n = 350,000); AID 624296, 2012; further: % of control where 0% means no effect; nearly all actives have a fitted effect of over 50% in size
SW480 rerep – A quantitative high throughput screen for small molecules that induce DNA re-replication in SW480 colon adenocarcinoma cells. actives 1.8% (n = 340,000). SW480 DNA re-replication, Hoechst DNA content imaging, 48 h. Potency, µM (top dose mostly 46.1 µM), for the others: top-dose re-replication activation, usual class: activators. AID 624297, 2012; further: % of control where 0% means no effect; nearly all actives have a fitted effect of over 55% in size
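Quantitative HTS format with DMSO vehicle controls; 48 hr drug incubation at 37 C, then 40 min Hoechst staining and scanning imager measurement at 405 nm excitation.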
* hit, by the source's call. Rows were chosen to be rich in hits. Some 8% of all compounds tested hit in one or more screens of this group. The call rests on the fitted dose curve; in most records, active means well fitted curve in the direction sought with a large enough effect; inconclusive means small, poorly fitted or top-dose-only effect, or another doubt; inactive means no such curve, though single readings can be large; an effect the other way counts as inactive or inconclusive. Potency means the concentration at half of the fitted maximal effect.

Results for Cn1cnc([N+](=O)[O-])c1Sc1nc(N)nc2c1ncn2C1CC(O)C(CO)O1 (stereo not drawn) ?
KB-V1 cytotox: 5.17µM*; HT1080-NT tox: 2.31µM*; KB-3-1 tox: 3.66µM*; HT1080 IDH1KD tx: 1.3µM*; MCF10A rereplic: 2.06µM*; SW480 rerep: 7.31µM*

What do the screens show for `S=C(NCCc1ccccn1)Nc1ccc(Cl)c(Cl)c1`?
KB-V1 cytotox: 23.1µM*; HT1080-NT tox: 16.4%; KB-3-1 tox: inactive; HT1080 IDH1KD tx: 9.8%; MCF10A rereplic: inconclusive; SW480 rerep: -0.8%

Results for CCOc1ccc(-n2c(-c3ccc(OC)cc3)c[n+]3c2CCCCC3)cc1 ?
KB-V1 cytotox: inactive; HT1080-NT tox: inconclusive; KB-3-1 tox: 2.06µM*; HT1080 IDH1KD tx: 3.66µM*; MCF10A rereplic: -3.8%; SW480 rerep: inconclusive

How did COc1ccc(-c2csc3ncnc(N4CCN(c5ccccc5OC)CC4)c23)cc1 do in these assays?
KB-V1 cytotox: inconclusive; HT1080-NT tox: -18.5%; KB-3-1 tox: inconclusive; HT1080 IDH1KD tx: -6.5%; MCF10A rereplic: inconclusive; SW480 rerep: 4.8%

How did COc1ccc(C(=O)NCC(c2ccc(N(C)C)cc2)N2CCc3ccccc32)cc1 (stereo not drawn) do in these assays?
KB-V1 cytotox: inactive; KB-3-1 tox: inactive

What do the screens show for `CN(C)c1ccc(-c2csc(C(C)(O)c3cccc(F)c3)n2)cc1` (stereo not drawn)?
KB-V1 cytotox: inconclusive; HT1080-NT tox: 25.9µM*; KB-3-1 tox: inactive; HT1080 IDH1KD tx: inconclusive

Results for CCCc1cc(C(=O)Nc2ccc(C(=O)c3ccc(C)cc3)cc2)n(C)n1 ?
KB-V1 cytotox: inactive; HT1080-NT tox: -27.6%; KB-3-1 tox: inactive; HT1080 IDH1KD tx: inconclusive; MCF10A rereplic: 18.4µM*; SW480 rerep: 81.8%

Results for C=CCOc1ccc(/C=N/N2C(=O)C(CC(=O)Nc3ccc(F)cc3F)SC2=NC)cc1 (stereo not drawn) ?
KB-V1 cytotox: inconclusive; HT1080-NT tox: 14.6µM*; KB-3-1 tox: inconclusive; HT1080 IDH1KD tx: inconclusive; MCF10A rereplic: inconclusive; SW480 rerep: inconclusive

What do the screens show for `CCS(=O)(=O)N1CCCC(C(=O)NC2CCCCC2)C1` (stereo not drawn)?
KB-V1 cytotox: inactive; HT1080-NT tox: 23.0%; KB-3-1 tox: inactive; HT1080 IDH1KD tx: 11.7%; MCF10A rereplic: 0.8%; SW480 rerep: -3.7%

How did O=C(NCC(c1ccco1)N1CCCC1)c1ccc(Cl)cc1 (stereo not drawn) do in these assays?
KB-V1 cytotox: inactive; HT1080-NT tox: 3.6%; KB-3-1 tox: inactive; HT1080 IDH1KD tx: 8.8%; MCF10A rereplic: -2.6%; SW480 rerep: -3.8%

How did Cc1ccc(C(=O)NCc2ccccc2)cc1Br do in these assays?
KB-V1 cytotox: 18.4µM*; HT1080-NT tox: -0.5%; KB-3-1 tox: inactive; HT1080 IDH1KD tx: -2.3%; MCF10A rereplic: -30.6%; SW480 rerep: -43.8%

How did O=S(=O)(N1CCCCC1)N1CCN(CC(O)COc2ccc3cc(Br)ccc3c2)CC1 (stereo not drawn) do in these assays?
KB-V1 cytotox: inconclusive; HT1080-NT tox: -14.9%; KB-3-1 tox: inconclusive; HT1080 IDH1KD tx: -28.2%; MCF10A rereplic: -2.1%; SW480 rerep: 0.6%

How did CCN1CCC(N(Cc2cccc(OC)c2)C(=O)Nc2cccc(C)c2C)CC1 do in these assays?
KB-V1 cytotox: inactive; KB-3-1 tox: inactive

How did CC(C)N(C(=O)CSc1nnnn1C1CCCC1)C(C)C do in these assays?
KB-V1 cytotox: 13µM*; HT1080-NT tox: 4.8%; KB-3-1 tox: inactive; HT1080 IDH1KD tx: 3.3%; MCF10A rereplic: -1.3%; SW480 rerep: -0.6%

Results for Cc1ccc(-n2ncc(C(=O)N3CCCCC3)c2C2CCN(C(=O)OC(C)(C)C)CC2)c(C)c1 ?
KB-V1 cytotox: inactive; KB-3-1 tox: inactive

Results for CCOC(=O)c1ccc(CSC(=N)N)o1 ?
KB-V1 cytotox: inactive; HT1080-NT tox: inconclusive; KB-3-1 tox: inconclusive; HT1080 IDH1KD tx: inconclusive; MCF10A rereplic: inconclusive; SW480 rerep: 20.6µM*

What do the screens show for `CCOc1ccc(C(c2c(O)cc(C)n(CCOC)c2=O)N2CCN(c3ccccc3F)CC2)cc1` (stereo not drawn)?
KB-V1 cytotox: inactive; KB-3-1 tox: inactive

Results for Cc1ccccc1NCc1nc2ccccc2n1CCOc1ccccc1 ?
KB-V1 cytotox: inconclusive; KB-3-1 tox: 14.6µM*

What do the screens show for `CCN(CC(=O)Nc1cc(Cl)ccc1C)C(=O)CSCc1c(C)noc1C`?
KB-V1 cytotox: inactive; HT1080-NT tox: -3.0%; KB-3-1 tox: inactive; HT1080 IDH1KD tx: -2.4%; MCF10A rereplic: 8.7%; SW480 rerep: 6.51µM*

What do the screens show for `COc1ccc(C2CC(c3ccccc3)=NN2c2ccccc2)c(C(=O)O)c1OC` (stereo not drawn)?
KB-V1 cytotox: inactive; HT1080-NT tox: -12.7%; KB-3-1 tox: inactive; HT1080 IDH1KD tx: -14.1%; MCF10A rereplic: 18.4µM*; SW480 rerep: inconclusive

How did CC1(C)Cc2c(c(-c3ccccc3Cl)[nH]c(=O)c2C#N)CO1 do in these assays?
KB-V1 cytotox: inactive; HT1080-NT tox: -2.6%; KB-3-1 tox: inactive; HT1080 IDH1KD tx: -0.3%; MCF10A rereplic: -1.6%; SW480 rerep: 0.8%

How did c1csc(-c2nc(N3CCN(Cc4ccc5c(c4)OCCO5)CC3)c3ccccc3n2)c1 do in these assays?
HT1080-NT tox: -1.8%; HT1080 IDH1KD tx: 6.2%

What do the screens show for `COc1ccc(C)cc1NS(=O)(=O)c1ccc2c(c1)CCCN2C(C)=O`?
KB-V1 cytotox: inactive; KB-3-1 tox: inactive

What do the screens show for `COc1ccc(C)cc1NC(=O)C1CCN(S(=O)(=O)c2cc(Br)cc3c2N(C(C)=O)CC3)CC1`?
KB-V1 cytotox: inactive; KB-3-1 tox: inactive

How did CC[C@@H]1C(c2ccccc2)=NN(c2ccccc2)[C@H]1C(=O)N1CCOC1=O do in these assays?
KB-V1 cytotox: inactive; HT1080-NT tox: -24.7%; KB-3-1 tox: inactive; HT1080 IDH1KD tx: -21.7%; MCF10A rereplic: 23.1µM*; SW480 rerep: 9.8%
